According to PubChem BioAssay (NCATS):
Inconclusive results are not listed. Activity calls are given as the source filed them. Calls follow the shape of the dose curve; as a rule, active = well fitted inhibition curve with a large enough effect; inconclusive = small, poorly fitted or top-dose-only effect; inactive = no such curve, though single readings can be large or run the other way.

Target: Retinaldehyde dehydrogenase 3 (Homo sapiens) (UniProt P47895)
Test: qHTS for Inhibitors of the Aldehyde Dehydrogenase Family (ALDH1A3) Confirmatory screens (AID 2061311); also: nearly all actives have a fitted effect of over 60% in size
Conditions: ALDH inhibition qHTS; series mostly up to 46 µM; activity change, negative = inhibition: at the top concentration
% is scaled to controls: 0 for no effect and ±100 for the full control effect; potency is read from the fitted curve at half-maximal effect.

SMILES	activity change, negative = inhibition	Potency	outcome
CCOc1ccccc1NC(=O)Nc1cc(C(=O)NCc2ccc(C)cc2)ccc1N1CCCC1	1.94% (inactive)	–	–
CCOCc1ccccc1Nc1ncnc2onc(-c3ccc(Cl)cc3)c12	3.24% (inactive)	–	–
CCOc1ccc(NC(=O)NCCCN2CCN(c3ccc(OC)cc3)CC2)cc1	-51.7% (inactive)	–	–
CCc1nn2c(=O)c(S(=O)(=O)Nc3ccc(C)cc3C)c(C)nc2s1	2.23% (inactive)	–	–
Cn1ncc2c(C(=O)NCc3ccc(F)cc3)cc(-c3ccc(F)cc3)nc21	-26.5% (inactive)	–	–
CCOc1ccc(S(=O)(=O)NCc2nc3cccnc3n2Cc2ccccc2OC)cc1	–	15.8 µM (active)	–
N#Cc1cccc(C(=O)Nc2ccc3c(N4CCOCC4)ncnc3c2)c1	1.89% (inactive)	–	–
Cn1ncc2c(C(=O)NCC(F)(F)F)cc(-c3ccccc3F)nc21	-45.3% (inactive)	–	–
CCn1nc(-c2cccc(-c3ccnn3C)c2)nc1N(C)C	–	–	inactive
Cc1cc2ncc(C(=O)NCCc3ccccc3F)cn2n1	-13.1% (inactive)	–	–
Cc1cc(=O)[nH]c(CCNc2nc(-c3ccncc3)nc3c2c(C)nn3C)n1	–	–	inactive; activator
CN1Cc2nc(Nc3ccc(C(F)(F)F)cc3)ccc2OCC1=O	–	15.8 µM (active)	–
Cc1ccc(-n2c(=O)c3c(cnn3C)n(CC(=O)Nc3cccc(Cl)c3)c2=O)cc1	4.67% (inactive)	–	–
CCC(=O)NC(C)c1cc(Cl)c2ccccc2c1O (stereo not given)	–	12.7 µM (active)	–
Cc1cccc(-c2cccc(CN)c2)c1	-22.7% (inactive)	–	–
OCc1ccc(-c2ccc3nnc(-c4ccccn4)n3n2)cc1	-22.1% (inactive)	–	–
Cn1cc(-c2cnc(Nc3ccncc3)c3c2CCO3)cn1	–	–	inactive
Cc1ccc(N[S+](=O)([O-])c2cc3c(cc2N[C@@H](C)CO)NC(=O)CC3)cc1N[C@@H](C)CO	–	14.2 µM (active)	–
COc1cc(CNC(=O)c2ccc(NC(=O)N3CCCCc4ccccc43)cc2)cc(OC)c1OC	-21.7% (inactive)	–	–
COc1ccc(Cl)cc1NC(=O)c1cc2nc(-c3ccc(C)cc3)cc(C(F)(F)F)n2n1	–	–	inactive

SMILES	activity change, negative = inhibition	Potency	outcome
CCc1nn2c(=O)c(S(=O)(=O)Nc3ccc(Cl)cc3)c(C)nc2s1	-3.82% (inactive)	–	–
CNC(=O)c1cccc(-c2ccc(C(C)(C)C#N)cc2)n1	–	8.91 µM (active)	–
COc1ccc(C)cc1NC(=O)N1CCC(OC2CCN(Cc3ccccc3)CC2)CC1	–	–	inactive
COc1cc(F)ccc1-c1cnc2n[nH]c(-c3sccc3C)c2n1	–	–	inactive
COc1ccc(-c2nc3ccccc3c(=O)n2Cc2ccccc2)cc1OCc1ccc(NC(C)=O)cc1	–	22.5 µM (active)	–
Cc1cc(C)n2nc(SCC(=O)Nc3ccccc3C)nc2n1	-41.6% (inactive)	–	–
Cc1cc(Br)ccc1NC(=O)CCNS(=O)(=O)c1cccc2nonc12	-43.9% (inactive)	–	–
COc1cccc(CNc2ccc(S(=O)(=O)Nc3ccc(N4CCNCC4)nc3)cc2)c1O	–	15.9 µM (active)	–
CN(C)Cc1nnc(C2CC(NC(=O)c3ccc4scnc4c3)C2)n1C (stereo not given)	-5.86% (inactive)	–	–
CCc1ccccc1NC(=O)c1ccc(F)c(S(=O)(=O)N2CCN(c3cccc(Cl)c3)CC2)c1	4.87% (inactive)	–	–
O=C(CCc1ccccc1)Nc1ccc([C@@H](O)[C@H]2COCC(=O)N2Cc2ccncc2)cc1	0.496% (inactive)	–	–
CCOC(=O)c1noc2ncnc(Nc3ccc(C)c(F)c3)c12	-12.2% (inactive)	–	–
CN(C(=O)c1cnc2n[nH]c(-c3ccccc3)c2n1)c1ccccc1	-33.3% (inactive)	–	–
Cn1c(Oc2cccc(Cl)c2)nc2c1c(=O)n(Cc1ccccc1Cl)c(=O)n2C	–	31.6 µM (active)	–
O=C(CSc1nc(-c2cccs2)nc2cc(=O)[nH]n12)Nc1cccc(C(F)(F)F)c1	-32.5% (inactive)	–	–
O=C(O)c1cc(Br)c(O)c2ncccc12	1.04% (inactive)	–	–
COc1ccc(N2CCN(C(=O)CS(=O)(=O)c3cccc4nsnc34)CC2)cc1	2.92% (inactive)	–	–
CCOc1cccc(CNC(=O)c2ccc(N3CCCC3)c(NC(=O)NCc3ccccc3)c2)c1	1.95% (inactive)	–	–
CCOc1ccc(NC(=O)Nc2cc3c(cc2N2CCCCC2)n(C)c(=O)n3C)cc1	-43.3% (inactive)	–	–
O=C(Nc1ccccc1Cl)c1nc2cccnc2n(Cc2ccccc2)c1=O	-11% (inactive)	–	–
